ALDH1A1 inh: inhibitors of human aldehyde dehydrogenase 1A1; P00352; Purified ALDH1A1, NADH fluorescence, propionaldehyde substrate; Potency, µM (highest dose often 75.3 µM), without a hit: top-dose activity, negative = inhibition, actives largely listed as inhibitors; hit rate 7.3% among 220,000; AID 1030;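 also: potency is read from the fitted curve at half-maximal effect; plate controls were no enzyme wells and a reference inhibitor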
Target sequence (P00352 whole entry, looked up): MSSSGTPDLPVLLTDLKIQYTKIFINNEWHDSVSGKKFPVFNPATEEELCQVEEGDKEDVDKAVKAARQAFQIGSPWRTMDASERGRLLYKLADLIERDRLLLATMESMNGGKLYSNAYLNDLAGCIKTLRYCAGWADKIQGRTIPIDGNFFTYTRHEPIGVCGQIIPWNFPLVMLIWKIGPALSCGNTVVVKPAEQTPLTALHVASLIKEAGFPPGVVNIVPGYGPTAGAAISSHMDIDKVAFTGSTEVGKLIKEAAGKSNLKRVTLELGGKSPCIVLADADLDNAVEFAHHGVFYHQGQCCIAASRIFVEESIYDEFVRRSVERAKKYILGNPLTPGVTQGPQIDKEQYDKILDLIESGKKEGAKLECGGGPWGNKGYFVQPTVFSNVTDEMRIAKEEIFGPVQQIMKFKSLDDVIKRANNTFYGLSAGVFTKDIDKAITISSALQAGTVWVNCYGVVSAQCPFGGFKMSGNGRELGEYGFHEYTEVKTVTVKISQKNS
12-hLO inh: blocks human 12-lipoxygenase activity | purified 12-hLO, xylenol orange hydroperoxide absorbance | AID 1452 | Potency, µM (top dose mostly 57.1 µM), without a hit: at the top dose activity change, negative = inhibition, usual class: inhibitors | P18054 | hit rate 0.12% among 150,000; active = well fitted inhibition curve with a large enough effect; inconclusive = small, poorly fitted or top-dose-only effect; also: potency is read from the fitted curve at half-maximal effect; nearly all actives have a fitted effect of over 55% in size
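Lipoxygenase turnover measured by absorbance at 573 and 405 nm after Fe-XO development. Human 12hLO 150 nM, arachidonate 40 uM, pH 7.0 Hepes buffer with detergent; 15 min compound preincubation, 30 min reaction.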
Lamin A splicing: modulators of lamin A splicing; HeLa LMNA splicing GFP/RFP minigene ratio, 48 h; hit rate 0.01% among 200,000; Potency, µM (series often up to 46.1 µM), without a hit: at the top dose ratio change, negative = inhibition, usual class: inhibitors; AID 1487; active = well fitted inhibition curve with a large enough effect in the signal ratio, with a control signal flat, not every such curve was filed as active; inconclusive = small, poorly fitted or top-dose-only effect, or effect the other way, or a change in a side signal; the % refers to the signal ratio; also: potency is read from the fitted curve at half-maximal effect
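S3 HeLa stable clones carrying a lamin A-EGFP splicing minigene plus DsRed2 were seeded at 600 cells/well in Opti-MEM with 2% FBS, pin-dosed and incubated 48 h at 37°C. Acumen cytometry (488 nm) gave the GFP/RFP total-intensity ratio.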
HPGD inh: inhibitors of human 15-hydroxyprostaglandin dehydrogenase (HPGD); purified HPGD, NADH fluorescence kinetic, PGE2 substrate; Potency, µM, for inactives: at the highest dose activity change, negative = inhibition, usual class: inhibitors; hit rate 4.3% among 150,000; also: potency is read from the fitted curve at half-maximal effect
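20 nM HPGD preincubated 15 min at room temperature with compound in 50 mM Tris-HCl pH 8, 0.01% Tween 20. Started with 1 mM NAD+ and 30 uM prostaglandin E2; NADH fluorescence (360/450 nm) read 5 times over 30-s intervals, last minus first.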
PNC assembly inh: perinucleolar compartment assembly inhibition; PC3M PTB-GFP, PNC prevalence imaging, 16 h; active compounds read low; activity change (PNC), negative = inhibition, % at 10 µM; hit rate 3.1% among 140,000; AID 2417;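 active = readout at or below -70, meaning at least 70% loss of cells showing the perinucleolar compartment, a nuclear body marking cancer cells; inconclusive = readout between -30 and a set limit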;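 also: plate controls were DMSO wells for no effect and camptothecin positive control wells for full effect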
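Compounds are pinned in duplicate onto adhered PC3M cells stably expressing GFP-tagged PTB and incubated 16 h at 37 C. Cells are then fixed, nuclei stained with Hoechst, and PNC-positive cells counted.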
Active calls of the source: *; ? = inconclusive; . = no result shown; [ ] = remark or other dose. Compounds with a hit are over-represented: about 10% of the library has one in this group of screens. Unless noted, calls follow the shape of the dose curve; as a rule, active = well fitted inhibition curve with a large enough effect (not every such curve was filed as active); inconclusive = small, poorly fitted or top-dose-only effect, or another doubt; inactive = no such curve, though single readings can be large or run the other way. Unless noted, % is scaled to controls: 0 for no effect and ±100 for the full control effect.

SMILES	ALDH1A1 inh	12-hLO inh	Lamin A splicing	HPGD inh	PNC assembly inh
O=C1NC(=O)C(=Cc2coc3ccc(O)cc3c2=O)C(=O)N1	3.55µM*	.	-18.2%[46 µM]	.	.
CCOc1cc(C=C2C(=O)NC(=O)NC2=O)ccc1OCC(=O)N1CCOCC1	35.5µM*	-2.6%	10.8%	-17.6%	-12.8
CCOc1cc(C=C2C(=O)NC(=O)NC2=O)ccc1OS(=O)(=O)c1ccccc1	?	-8.4%	-0.2%	12.6µM*	72.0
O=C1NC(=O)C(=Cc2ccc(OCCOc3ccc([N+](=O)[O-])cc3)cc2)C(=O)N1	17.8µM*	.	?	.	.
Oc1ccc([C@H](O)[C@@H]2CCCCN2)cc1O	.	-9.7%[11.4 µM]	.	.	.
NS(=O)(=O)C[C-]1C=C[CH]([Sb-]([Cl])([Cl])([Cl])([Cl])[Cl])C=C1.c1ccncc1 (stereo unspecified)	3.55µM*	2.0%[11.4 µM]	.	-9.8%	.
CC(=O)O[C@H]1[C@H]2[C@@H](OC(=O)Cc3ccccc3)[C@@H](C)C[C@]2(OC(C)=O)C(=O)/C(C)=C/[C@@H]2[C@H](CC[C@@]13CO3)C2(C)C	-1.8%	1.5%[0.00818 µM]	.	-4.3%	.
Cc1ccc(/C=C2\C(=O)NC(=O)N(CCc3ccc(F)cc3)C2=O)s1	1.58µM*	.	.	.	.
c1ccc2c(c1)c1cccc3ccc4cccc2c4c31	?	-3.7%	.	?	.
c1ccc(-c2ccccc2)cc1	?	-0.7%	.	-12.9%	.
C(CCOCC1CO1)COCC1CO1 (stereo unspecified)	-13.7%	0.3%	.	-0.9%	.
CN1CC[C@@]2(c3cccc(O)c3)Cc3nc4ccccc4cc3C[C@H]2C1	-1.7%	3.1%	.	-7.7%	.
Cc1ccc(/C=C2/C(=O)NC(=O)N(CCc3ccc(F)cc3)C2=O)s1	?	-0.9%	-7.1%	7.08µM*	?
Nc1c(C(=O)Nc2ccc([As](=O)(O)O)cc2)cnc2nnnn12	-4.1%[13.5 µM]	-1.3%[11.4 µM]	.	0.0%	.
C=C(C)C1Cc2c(ccc3c2OC2COc4cc(OC)c(OC)cc4C2C3=O)O1 (stereo unspecified)	?	-0.2%	?	?	.
COC(=O)[C@@H]1[C@@H](O)[C@@]2(O)c3c(OC)cc(OC)cc3O[C@@]2(c2ccc(OC)cc2)[C@H]1c1ccccc1	9.3%[13.5 µM]	.	.	.	.
Nc1ccc(Cl)cc1N	8.91µM*	-2.6%	.	-18.2%	.
O=C(c1ccco1)N1CCC2(CC1)CN(Cc1ccncc1)C2	12.6µM*	-1.2%	.	-4.4%	.
O=C(C1CC(=O)N(C2CCCCCCC2)C1)N1CCC2(CC1)OCCO2 (stereo unspecified)	25.1µM*	-4.2%	3.3%	-6.0%	?
C=C(C)[C@H]1CC[C@]2(C(=O)O)CC[C@]3(C)[C@@H](CC[C@H]4[C@@]5(C)CC[C@@H](O)C(C)(C)[C@@H]5CC[C@@]43C)[C@H]12	10.6%[20.9 µM]	-3.2%[25.6 µM]	?	-11.2%	.
COc1cccc(Oc2c(C)oc3cc(OC(=O)N(C)C)ccc3c2=O)c1	22.4µM*	-11.1%	?	-18.4%	1.0
CN(CCc1ccc(Cl)c(Cl)c1)[C@H]1CCCC[C@H]1N1CCCC1	25.1µM*	2.8%	.	-2.7%	.
COC(=O)/C(C)=C\CC12OC(C)(C)C3CC(C=C4C(=O)c5c(OC)c6c(c(CC=C(C)C)c5OC431)OC(C)(CCC=C(C)C)C=C6)C2=O (stereo unspecified)	?	-8.7%	?	-21.4%	.
CC1CCc2c(sc3nc(CSc4n[nH]c(N)n4)[nH]c(=O)c23)C1 (stereo unspecified)	?	-2.4%	?	-15.7%	-94.8*
COc1ccc(N2C(=O)NC(=O)/C(=C/c3cccc(OC(=O)c4cccs4)c3)C2=O)cc1Cl	?	-18.7%	?	31.6µM*	?
SMILES	ALDH1A1 inh	12-hLO inh	Lamin A splicing	HPGD inh	PNC assembly inh
O=C(O)C[C@H]1NCc2cc3ccccc3nc21	7.7%[13.5 µM]	4.0%[11.4 µM]	.	-2.6%	.
CC(=O)Oc1c2c(c(CC=C(C)C)c3c1C(=O)C1=CC4CC5C(C)(C)OC(C/C=C(\C)C(=O)O)(C4=O)[C@]15O3)OC(C)(CCC=C(C)C)C=C2 (stereo partly specified)	?	?	?	28.2µM*	.
CN1C(=O)C(=Cc2coc3ccccc3c2=O)C(=O)N(C)C1=O	0.891µM*	.	.	.	.
CCn1c(O)c(C=NCc2ccccc2)c(=O)[nH]c1=S	8.3%	.	.	.	.
CN(C)c1ccc(C(=O)c2ccc(N(C)C)cc2)cc1	28.2µM*	-1.7%	?	?	-29.1
N#CC(C#N)=Cc1ccc([N+](=O)[O-])c(O)c1	15.8µM*	-5.8%[0.00818 µM]	?	15.8µM*	.
C/C(=N\N1CCN(C)CC1)c1c(O)[nH]c(=O)[nH]c1=O	-3.7%	-3.1%	2.7%	-8.7%	-121.5*
N#CC1=C(N)Oc2n[nH]c(-c3cccs3)c2C1c1ccco1 (stereo unspecified)	?	-5.0%	20.9%	?	18.4
Cc1nc2ccc(Nc3nc4cc(S(=O)(=O)N5CCOCC5)ccc4o3)cc2s1	3.55µM*	-1.7%	-1.5%	8.91µM*	?
CN1C(=O)C(=Cc2ccc(Sc3ccccc3)o2)C(=O)N(C)C1=O	?	.	17.2%[46 µM]	.	.
CC(=O)NC(Cc1ccc(N(CCCl)CCCl)cc1)C(=O)NC(C(=O)O)C(C)C (stereo unspecified)	-14.3%	.	22.7%[46 µM]	.	.
O=C(NC(=O)c1c(F)cccc1F)Nc1ccc(Cl)cc1	-1.1%	-3.8%	-11.9%	-10.6%	.
CCCn1cc(C(=O)O)cn1	4.2%	.	10.6%[9.22 µM]	.	.
